In the library only some 4% were active in any assay of this set; here they are far more common.
TRHR enhancer = allosterically enhances the human TRH receptor; P34981; TRHR cells, fluo-8 calcium fluorescence, EC20 TRH enhancement; enhancement, % at 2 µM; 0.66% of 360,000 active; in the data active = enhancement above about 30%; also: 0% is about no effect
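TRHR-expressing cells loaded with fluo-8 calcium dye were read kinetically (ex 480/em 530) during compound addition, then stimulated with an EC20 of TRH (10 nM final). Enhancement of the Gq-mediated intracellular calcium response was scored.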
GRP78 ERSR act = inducers of ER stress response in human glioma cells; 0.02% of 420,000 active; U87-MG GRP78 promoter luciferase reporter, 16 h; Potency, µM, without a hit: top-dose activation, hits mostly activators; active = well fitted activation curve with a large enough effect; also: potency is read from the fitted curve at half-maximal effect; series mostly up to about 76 µM; % of control where 0% means no effect; nearly all actives have a fitted effect of over 35% in size
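ERSR induction read as luciferase luminescence (Bright-Glo, 10 min at room temperature) in stably transfected human U87-MG glioma cells exposed to compounds for 16 h, using GRP78 as sensor.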
TRHR ag = TRH receptor (human) agonism; 0.18% of 360,000 active; AID 493084; P34981; activation, % at 2 µM; TRHR cells, calcium flux fluo-8, FDSS agonist mode; also: 0% is about no effect
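Read-out: compound-evoked intracellular calcium rise in TRHR cells, fluo-8 dye, kinetic FDSS fluorescence at 1 s/cycle following a 10-cycle baseline. Cells cultured overnight before dye loading (30 min–1.5 h, RT).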
D1 agonist = activates the human D1 dopamine receptor | P21728 | HEK293 T-REx D1 cells, calcium flux, agonist mode | activation, % at 2 µM | 1% of 360,000 active | AID 504660; also: 0% is about no effect
Target sequence (P21728 whole entry, looked up): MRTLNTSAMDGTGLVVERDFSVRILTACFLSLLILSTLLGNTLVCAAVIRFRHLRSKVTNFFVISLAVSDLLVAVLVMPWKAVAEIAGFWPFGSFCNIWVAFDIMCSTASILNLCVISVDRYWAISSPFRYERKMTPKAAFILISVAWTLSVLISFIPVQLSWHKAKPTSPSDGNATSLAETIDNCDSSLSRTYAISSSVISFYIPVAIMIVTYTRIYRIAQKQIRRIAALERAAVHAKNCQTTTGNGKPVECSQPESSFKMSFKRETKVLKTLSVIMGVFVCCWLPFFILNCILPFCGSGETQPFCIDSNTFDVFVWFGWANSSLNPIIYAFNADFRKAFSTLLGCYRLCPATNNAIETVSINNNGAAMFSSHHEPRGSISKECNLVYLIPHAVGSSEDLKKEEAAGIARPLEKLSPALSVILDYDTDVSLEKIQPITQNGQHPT
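Tetracycline-induced HEK293 TREx D1 cells, force-coupled to calcium signalling, were dye-loaded with a no-wash calcium kit. Compound was pin-added after a 10 s baseline. Fluorescence was read kinetically at 1 cycle/s for 180 s, with calcium rises flagged as agonism.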
D1 antag = human D1 dopamine receptor antagonism; P21728; HEK293 TREx D1 cells, calcium flux, dopamine EC80; hits give low values; activity change, negative = inhibition, % at 10 µM; 3.2% of 360,000 active; AID 504652; in the data active = activity change below about -30%; also: % is scaled to controls: 0 for no effect and ±100 for the full control effect
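Using tetracycline-induced force-coupled D1 Hek293 cells and a calcium dye, signals were followed for 180 s after compound, then for 180 s after EC80 dopamine, to detect inhibitors.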
D1 potentiator = potentiators of human D1 dopamine receptor; P21728; HEK293 TREx D1 cells, calcium flux, dopamine EC20 potentiation; potentiation, % at 10 µM; 0.036% of 360,000 active; in the data active = potentiation above about 30%; also: 0% is about no effect
Numbers without * were called inactive; x = no result shown. Rule as the data show it, unless noted: active = activation above about 30%; inactive = the rest.

SMILES	TRHR enhancer	GRP78 ERSR act	TRHR ag	D1 agonist	D1 antag	D1 potentiator
O=C(Nc1nnc(-c2ccncc2)o1)C1CCCCC1	7	-4%	1	1	-29	-4
COc1cc(C(=O)Nc2ccccc2SCc2cc(=O)n3nc(C)sc3n2)cc(OC)c1OC	-4	-2%	-1	4	-50*	-5
COCC(C)N1CCC(Oc2cccc(C(=O)NCCc3ccccc3)c2)CC1 (stereo unspecified)	9	-2%	1	13	-39*	-12
C[C@]12O[C@H](C[C@]1(O)CO)n1c3ccccc3c3c4c(c5c6ccccc6n2c5c31)CNC4=O	x	-10%	x	x	x	x
Cc1ccc(OCCC(=O)Nc2ccc3c(c2)OCO3)cc1	4	2%	1	1	6	-1
CCOC(=O)C1=C(C)NC(C)=C(C(=O)OCC)C1C(=O)OCC(=O)N(C)C1CCS(=O)(=O)C1 (stereo unspecified)	-4	2%	0	2	-36*	-4
COC(=O)[C@H](Cc1ccccc1)NC(=O)C1(OC(C)=O)CC(OC(C)=O)C(OC(C)=O)C(OC(C)=O)C1 (stereo partly specified)	0	0%	0	1	-2	-13
Nc1nc(N(Cc2ccccc2)Cc2ccccc2)nc(C(F)(F)F)n1	3	-3%	2	9	-34*	-9
CCCN(CCC)CCCNC(=O)c1cc2cc3ccc(Cl)cc3nc2o1	40*	0%	1	2	-14	-6
CC1C(=O)N2CCCc3cc(S(=O)(=O)Nc4ccc(Br)cc4F)cc1c32 (stereo unspecified)	0	-4%	0	0	-30*	-2
CCOP(=O)(OCC)c1nc(-c2ccccc2)oc1N1CCCCC1	1	-3%	-1	1	9	-3
CN(C)c1ccc(N=Nc2ccc(/C=C/c3ccnc4ccccc34)cc2)cc1	x	-3%	x	x	x	x
COc1ccc(N(CC(=O)Nc2c(C)n(C)n(-c3ccccc3)c2=O)S(=O)(=O)c2ccc(C)cc2)cc1	30*	-2%	-1	3	-5	-5
CCOc1ccc(-n2nnnc2SCC(=O)NNC(=O)c2ccco2)cc1	0	1%	-1	2	-38*	8
C[C@@H](O)CNC(=O)c1[nH]cnc1C(=O)N[C@H](C)c1ccccc1	x	-2%	x	x	x	x
COc1ccc(C(=O)NC2CC2)cc1OC1CCN(Cc2ccc(F)cc2F)CC1	5	-5%	0	1	-19	-17
Nc1ccc(Oc2ccc(F)cc2)nc1	34*	-3%	0	5	-18	-5
COc1ccccc1CC(=O)NNS(=O)(=O)c1ccc([N+](=O)[O-])cc1	0	10%	1	1	-9	-6
COc1ccc(OC)c(/C=C/c2nc3ccccc3nc2C)c1	x	1%	x	x	x	x
COc1ccccc1NC(=O)C/C(C)=N/NC(=O)c1ccccn1	-7	1%	1	0	-38*	-2
CCNc1nc(SCC(=O)Nc2ccccc2)nc(N2CCOCC2)n1	1	-7%	-1	1	-3	5
CC(Oc1ccccc1)C(=O)N=Nc1c(O)[nH]c2ccc(Br)cc12 (stereo unspecified)	-8	-3%	-1	0	-36*	-5
Cc1cc(NN)nc(NS(=O)(=O)c2ccccc2)n1	-7	-3%	-1	1	-13	-4
CN1CCN(S(=O)(=O)c2ccc(N(C)Cc3ccc(OC(F)F)cc3)c([N+](=O)[O-])c2)CC1	-5	-2%	1	11	-39*	-6
Clc1ccc(-c2nnc3n2CCCCS3)cc1	-1	-5%	0	1	-7	-3
SMILES	TRHR enhancer	GRP78 ERSR act	TRHR ag	D1 agonist	D1 antag	D1 potentiator
COc1ccc(S(=O)(=O)N(Cc2cc3cc(C)ccc3[nH]c2=O)CC2CCCO2)cc1 (stereo unspecified)	-2	0%	0	0	-5	12
CCCNC(=O)CSc1ccc(S(=O)(=O)N2CCCCC2)cn1	-1	-3%	0	2	-11	-1
O=C1CCC(CCC(=O)N2CCCC(C(=O)c3ccc4c5c(cccc35)CC4)C2)=NN1 (stereo unspecified)	-2	-4%	-1	1	1	1
CC(=O)Nc1cccc2c1C(=O)N(c1cccc(OC(C)=O)c1)C2=O	0	-5%	0	11	23	-5
CN(CC(=O)NCc1ccccc1)CC(=O)Nc1ccc(Cl)c(C(F)(F)F)c1	5	-2%	2	64*	13	x
COc1ccc(CNC(=O)CSc2ncn[nH]2)cc1OC	6	-3%	0	9	2	-4

Screens (PubChem BioAssay)
